From PubChem BioAssay (NCI)
The panel holds about 79,000 compounds, 15% with a hit somewhere; the sample as a whole holds those more often. A number with no mark means an inactive call. Activity calls are given as the source filed them. Rule as the data show it: active = growth inhibition above about 70%; inactive = the rest.

Experiments:
[1] = NCI Yeast Anticancer Drug Screen. Data for the rad50 strain (AID 155);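 also: 0% = growth of vehicle-only cultures of the same strain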; settings: S. cerevisiae rad50 strain growth inhibition; at 50.0 µM; hits give high values
Method in brief: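 Readout: growth inhibition relative to vehicle-treated cultures. Compound exposure was carried out in a genetically defined yeast strain deficient in DNA damage repair.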

[2] = NCI Yeast Anticancer Drug Screen. Data for the mec2-1 strain (AID 157); settings: S. cerevisiae mec2-1 strain, at 50.0 µM, hits give high values
Method in brief: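 Growth inhibition is read against vehicle-treated controls after compound exposure of the mec2-1 yeast strain, which is defective in DNA damage repair or cell cycle control.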

[3] = NCI Yeast Anticancer Drug Screen. Data for the sgs1 mgt1 strain (AID 161);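 also: 0% = growth of cultures given vehicle only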; settings: S. cerevisiae sgs1 mgt1 strain, at 50.0 µM, hits give high values
Method in brief: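 This yeast growth screen uses a strain with defined DNA-repair lesions; compound-treated growth is compared with vehicle-treated growth.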

[4] = NCI Yeast Anticancer Drug Screen. Data for the cln2 rad14 strain (AID 165);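 also: 0% = growth equal to vehicle treated cultures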; settings: S. cerevisiae cln2 rad14 strain, at 50.0 µM, hits give high values
Method in brief: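 Growth inhibition, relative to vehicle-treated controls, is the read-out. The test organism is a yeast strain with defined genetic alterations, cln2 rad14.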

[5] = NCI Yeast Anticancer Drug Screen. Data for the bub3 strain (AID 167); settings: S. cerevisiae bub3 mutant strain, at 50.0 µM, hits give high values
Method in brief: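 Readout: yeast growth inhibition, expressed relative to vehicle-only wells. The test organism is a mutant strain from a panel with lesions in DNA repair or checkpoint genes.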

[6] = NCI Yeast Anticancer Drug Screen. Data for the mlh1 rad18 strain (AID 175); settings: S. cerevisiae mlh1 rad18 strain growth inhibition; at 50.0 µM; hits give high values
Method in brief: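 Cells of a genetically altered yeast strain, deficient in DNA damage repair, were treated with compound. Their growth was then compared with that of vehicle-treated cultures to give inhibition.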

SMILES	growth inhibition [1]	growth inhibition [2]	growth inhibition [3]	growth inhibition [4]	growth inhibition [5]	growth inhibition [6]
C=CCNC=O	2.55%	3.6%	-6.4%	-5.05%	14.4%	-18.1%
CC1C(NNC(N)=O)Oc2cc3c(cc2C1c1ccccc1O)OCO3 (stereo unspecified)	-5.7%	-25.4%	11.8%	10.2%	-11.1%	-4.75%
Cc1cc(C)cc([N+](=O)[O-])c1	8.5%	-19%	1.3%	20.1%	4.65%	-26.3%
Clc1cc(OCC23CC4CC(CC(C4)C2)C3)nc(OCC23CC4CC(CC(C4)C2)C3)n1	-35.1%	4.6%	-18.7%	-4.8%	9%	-13.4%
Nc1nc2[nH]c(=O)c(C(=O)O)nc2c(=O)[nH]1	8.35%	-6.15%	-5.05%	-16.6%	10.4%	-11.6%
COC1OC2COC(c3ccccc3)OC2C(OC)C1OC(=O)c1ccccc1 (stereo unspecified)	-3.05%	0.85%	-14.1%	-37.6%	-2.05%	7.55%
O=C1CN(CCCN2CCOCC2)CC(=O)N2Cc3ccccc3CN12	-25.9%	-3.8%	-9.45%	-0.45%	2.95%	3.7%
CC[n+]1c(COCCOc2ccccc2)sc2cc3c(cc21)OCO3	-23.4%	-11.4%	-0.35%	12%	2.55%	-18.1%
Cc1c(F)cc(I)cc1[N+](=O)[O-]	-3.7%	-9.1%	-11%	6.9%	1%	-16.6%
O=c1[nH]cc(F)c(=S)[nH]1	-9.85%	-16.5%	-5.9%	-16.4%	6.2%	-23.9%
Cc1nc(-c2nc(C(=O)NCCC[S+](C)C)cs2)cs1	-11.5%	-7.85%	-5.4%	3.4%	-2.35%	-0.2%
COC(=O)N[C@H](C(=O)O)C(C)O[Si](C)(C)C(C)(C)C (stereo partly specified)	-16.2%	-14%	-52.6%	8.2%	-33%	-34.5%
CSc1ccc(NC(=O)COc2ccccc2)cc1	9.75%	19.1%	6.05%	-3.7%	39.3%	21.7%
COc1ccc(NC=O)c(C(O)CCNC(C)=O)c1 (stereo unspecified)	-15.4%	-10.1%	-19.6%	0.45%	-39.1%	-34.5%
Nc1cc2c(cc1Br)-c1ccc(Br)cc1C2=O	-6.65%	-6.65%	-0.7%	-30.2%	21.4%	-5.25%
CCOC(=O)CNC(N)=O	33.6%	15.3%	-19.5%	19.4%	23.8%	5.2%
Cn1c(=O)c2c(ncn2CC(=O)O)n(C)c1=O	-3.9%	-28.1%	-8.5%	6.7%	-13.8%	19.9%
C[CH2][Sn]([CH2]C)([O]C(=O)c1ccc2c(c1)OC(C)(C)O2)[O]C(=O)c1ccc2c(c1)OC(C)(C)O2	51.3%	52.1%	4.7%	41.4%	14%	-2.7%
CCC(=O)c1ccc(O)c(C)c1	4.85%	-2.9%	0.2%	-2.6%	37.7%	2.45%
OC1(c2ccccc2)CCN(C/C=C/c2ccccc2Cl)CC1	66.1%	53.9%	70.1% (active)	77.1% (active)	57.6%	85.8% (active)
Oc1ccc(C=Nc2ccccc2)c(O)c1O	-12.7%	-24.4%	-4.9%	-7.25%	-9.7%	6.2%

SMILES	growth inhibition [1]	growth inhibition [2]	growth inhibition [3]	growth inhibition [4]	growth inhibition [5]	growth inhibition [6]
C=CCCC(C)(C(=O)OCC)C(=O)OCC	7.45%	-15.8%	-23.9%	-30.3%	1.45%	-11%
Cc1ccc(/C(O)=C/c2nc3ccc([N+](=O)[O-])cc3nc2/C=C(\O)c2ccc(C)cc2)cc1	13.8%	-3.45%	-23.1%	-28.6%	-19.2%	-14%
CC(CO)(CO)N1C(=O)c2cccc3cc([N+](=O)[O-])cc(c23)C1=O	31.4%	29.1%	50.1%	31.1%	35.2%	14.3%
CCCO/N=[N+](\[O-])N(CC)CC	-7.7%	-17.4%	7.5%	13.8%	-0.8%	-1.45%
CCNCC(OC)C(COC)OC(=O)c1ccc([N+](=O)[O-])cc1 (stereo unspecified)	15.1%	-11.6%	-7.65%	-32.9%	20.4%	7.25%
CN(C)C(=O)c1cccc([N+](=O)[O-])c1	1%	-3.5%	-4.65%	2.65%	13.2%	31.9%
Cc1cncc(C)c1	17.6%	-22.1%	5.6%	-6.85%	7.2%	8.5%
CCOC(=O)NCC1(c2ccccc2)CCN(Cc2ccccc2)CC1	-9.75%	-17.6%	-11.9%	1.35%	-14.9%	-1.7%
CCCC1CCCCC1O (stereo unspecified)	-9.55%	-38.8%	-24.4%	7.15%	-24.2%	-6.95%
O=C(O)CC(NC(=O)CP(=O)(O)O)C(=O)O (stereo unspecified)	-9.4%	-21.9%	-10.6%	2%	-8.5%	-13.1%
NCC(=O)N1CCCCC1	7.05%	9.75%	4.95%	-8.15%	-2.1%	7.7%
CCCS(=O)(=O)N1CC(C)OC(C)C1 (stereo unspecified)	2.35%	-16.9%	3.5%	-7.1%	-10.7%	3.2%
COC(=O)C(CC(=O)C=[N+]=[N-])NC(=O)C(Cl)Cl (stereo unspecified)	-2.4%	-8.9%	-4.7%	-15.9%	9.3%	-8.95%
O=[N+]([O-])C1C2CCC(C2)C1c1ccccc1 (stereo unspecified)	9.55%	-3.75%	-0.55%	-2.05%	14.9%	-0.2%
C(CN1CCC2CCC(C2)C1)=C(c1ccccc1)c1ccccc1 (stereo unspecified)	3.75%	-1.3%	15.3%	-17.9%	26.1%	4.35%
O=C(Nc1cccc(O)c1)Nc1ccc(Cl)cc1[N+](=O)[O-]	98.2% (active)	99.3% (active)	99.2% (active)	97.5% (active)	83% (active)	97.8% (active)
COc1cc2c(oc(=O)c3c4occc4cc(OC)c23)c2cccc(OCc3ccccc3)c12	2%	14.9%	-11.8%	8.35%	-20.9%	3.85%
Cc1ccc(N(C(=O)CC(=O)N/N=C/c2ccccc2O)C(=O)c2ccccc2)cc1	-6.55%	-16.8%	-2.05%	8.2%	-27.1%	-10.8%
CC(=O)CC(=O)N1CCCCCCC1	-34%	-57.5%	-12.4%	-8.4%	-23.2%	-34.2%
N#Cc1ccc(/C=C2\Cc3ccccc3C2=O)cc1	-30.6%	-29.7%	-35%	9.5%	-18.8%	3.5%
